# Experimental data reported in PMC7862700, “An all-to-all approach to the identification of sequence-specific readers for epigenetic DNA modifications on cytosine”.
# Tests used:
# Test in all cases: DAPPL (digital affinity profiling via proximity ligation, sequencing); 10 mM Tris-HCl pH 7.5, 50 mM NaCl, 1 mM DTT, 4% glycerol, room temperature, 30 min; GST-TFs on glutathione beads, 16-mer random dsDNA library, 0.1% formaldehyde crosslink after washing; high values mean tight binding
# FEV = target: T1, FEV (Homo sapiens, UniProt Q99581 1-238); conditions: protein: recombinant; tags: N-terminal GST; dsDNA, one strand shown
# T1 sequence: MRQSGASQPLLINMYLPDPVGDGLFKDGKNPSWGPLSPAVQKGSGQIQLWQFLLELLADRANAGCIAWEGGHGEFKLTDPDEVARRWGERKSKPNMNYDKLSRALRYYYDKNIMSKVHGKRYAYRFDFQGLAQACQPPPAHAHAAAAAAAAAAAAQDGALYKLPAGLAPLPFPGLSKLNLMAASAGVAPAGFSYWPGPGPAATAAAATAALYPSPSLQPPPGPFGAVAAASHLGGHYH
# Summary of the method: (§1)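 Yeast served to express human transcription factors as GST fusions, which were then captured on glutathione beads and labelled with DNA barcodes. Pooled with a tag-only sample, they were incubated with 200 nmole of a 16-mer random double-stranded DNA library for 30 min at room temperature in Tris/NaCl/DTT/glycerol buffer, washed, crosslinked with 0.1% formaldehyde, ligated by proximity, amplified by PCR and sequenced. Dividing each hexamer's read frequency for a factor by its frequency for the tag-only sample gives the binding signal.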
# ETV5 = ETV5 (Homo sapiens, UniProt P41161 1-510); conditions: protein: recombinant; tags: N-terminal GST; dsDNA, one strand shown
# ETV5, sequence (P41161 whole entry): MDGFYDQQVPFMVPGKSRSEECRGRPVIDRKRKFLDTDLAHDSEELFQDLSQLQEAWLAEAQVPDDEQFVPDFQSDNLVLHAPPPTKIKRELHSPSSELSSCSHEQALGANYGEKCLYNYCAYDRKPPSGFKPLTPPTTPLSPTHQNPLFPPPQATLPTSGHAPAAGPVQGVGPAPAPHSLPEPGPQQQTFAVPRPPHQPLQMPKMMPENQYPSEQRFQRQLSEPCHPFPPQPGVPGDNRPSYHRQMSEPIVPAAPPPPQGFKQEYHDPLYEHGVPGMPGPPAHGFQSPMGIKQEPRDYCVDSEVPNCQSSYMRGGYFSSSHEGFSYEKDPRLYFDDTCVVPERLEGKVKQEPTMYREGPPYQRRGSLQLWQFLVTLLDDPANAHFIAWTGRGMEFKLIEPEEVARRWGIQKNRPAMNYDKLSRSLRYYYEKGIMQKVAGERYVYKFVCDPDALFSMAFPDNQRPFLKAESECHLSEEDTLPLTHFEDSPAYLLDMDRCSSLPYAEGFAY
# Summary of the method: as §1
# HSF1 = HSF1 (Homo sapiens, UniProt Q00613 1-529); conditions: protein: recombinant; tags: N-terminal GST; chain copies: 3; dsDNA, one strand shown
# HSF1, sequence (Q00613 whole entry): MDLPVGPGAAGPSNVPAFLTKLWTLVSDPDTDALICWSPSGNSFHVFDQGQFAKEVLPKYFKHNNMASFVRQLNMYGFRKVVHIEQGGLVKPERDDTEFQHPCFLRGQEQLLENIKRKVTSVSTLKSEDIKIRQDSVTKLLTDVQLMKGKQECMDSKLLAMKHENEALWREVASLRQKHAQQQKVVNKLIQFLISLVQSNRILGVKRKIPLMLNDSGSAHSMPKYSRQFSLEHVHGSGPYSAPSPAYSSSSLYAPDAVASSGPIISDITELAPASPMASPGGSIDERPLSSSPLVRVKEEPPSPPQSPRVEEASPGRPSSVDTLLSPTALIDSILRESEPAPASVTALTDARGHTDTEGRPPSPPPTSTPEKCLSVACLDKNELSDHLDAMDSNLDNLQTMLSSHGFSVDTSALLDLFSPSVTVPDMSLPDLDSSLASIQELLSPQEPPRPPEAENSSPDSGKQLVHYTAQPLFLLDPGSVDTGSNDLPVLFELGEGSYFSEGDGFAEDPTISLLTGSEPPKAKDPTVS
# Summary of the method: as §1
# SPIC = target: T2, SPIC (Homo sapiens, UniProt Q8N5J4 1-248); conditions: protein: recombinant; tags: N-terminal GST; dsDNA, one strand shown
# T2 sequence: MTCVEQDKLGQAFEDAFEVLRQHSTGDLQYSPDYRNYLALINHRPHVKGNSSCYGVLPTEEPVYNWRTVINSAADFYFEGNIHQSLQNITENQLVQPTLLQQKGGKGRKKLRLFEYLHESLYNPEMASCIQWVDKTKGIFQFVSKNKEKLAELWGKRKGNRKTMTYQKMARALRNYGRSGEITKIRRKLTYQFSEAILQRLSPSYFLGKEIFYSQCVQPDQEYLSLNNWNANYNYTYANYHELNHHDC
# Summary of the method: as §1
# ELF4 = ELF4 (Homo sapiens, UniProt Q99607 1-663); conditions: protein: recombinant; tags: N-terminal GST; dsDNA, one strand shown
# ELF4, sequence (Q99607 whole entry): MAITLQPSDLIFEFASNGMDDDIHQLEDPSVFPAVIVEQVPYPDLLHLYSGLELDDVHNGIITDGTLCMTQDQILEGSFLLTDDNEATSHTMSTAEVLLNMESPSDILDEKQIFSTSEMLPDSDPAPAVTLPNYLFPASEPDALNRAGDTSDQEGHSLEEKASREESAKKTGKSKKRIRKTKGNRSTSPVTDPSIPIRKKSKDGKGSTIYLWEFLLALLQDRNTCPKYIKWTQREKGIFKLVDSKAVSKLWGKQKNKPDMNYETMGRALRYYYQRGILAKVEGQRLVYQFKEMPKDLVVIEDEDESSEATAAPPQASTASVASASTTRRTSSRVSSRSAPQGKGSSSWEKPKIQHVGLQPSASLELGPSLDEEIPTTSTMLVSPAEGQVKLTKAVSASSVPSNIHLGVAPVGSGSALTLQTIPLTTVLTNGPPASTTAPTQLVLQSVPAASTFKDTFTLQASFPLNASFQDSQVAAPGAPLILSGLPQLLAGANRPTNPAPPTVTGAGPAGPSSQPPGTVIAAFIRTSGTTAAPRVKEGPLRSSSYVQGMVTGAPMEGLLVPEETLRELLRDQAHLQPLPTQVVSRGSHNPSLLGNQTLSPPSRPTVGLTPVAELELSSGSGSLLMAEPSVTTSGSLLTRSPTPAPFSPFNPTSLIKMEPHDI
# Summary of the method: as §1
# ELK4 = target: T3, ELK4 (Homo sapiens, UniProt P28324-2 1-405); conditions: protein: recombinant; tags: N-terminal GST; dsDNA, one strand shown
# T3 sequence: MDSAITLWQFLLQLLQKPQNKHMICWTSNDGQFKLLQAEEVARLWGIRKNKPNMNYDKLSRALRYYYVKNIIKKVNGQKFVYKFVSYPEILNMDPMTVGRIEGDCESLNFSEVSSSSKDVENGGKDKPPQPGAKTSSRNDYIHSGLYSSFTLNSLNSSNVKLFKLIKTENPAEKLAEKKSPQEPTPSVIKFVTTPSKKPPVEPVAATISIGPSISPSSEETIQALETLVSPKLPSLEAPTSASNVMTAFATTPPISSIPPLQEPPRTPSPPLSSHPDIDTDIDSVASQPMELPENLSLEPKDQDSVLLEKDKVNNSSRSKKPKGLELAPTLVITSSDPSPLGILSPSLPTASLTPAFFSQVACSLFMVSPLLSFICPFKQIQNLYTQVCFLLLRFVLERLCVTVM
# Summary of the method: as §1
# ETV2 = target: T4, ETV2 (Homo sapiens, UniProt O00321 1-342); conditions: protein: recombinant; tags: N-terminal GST; dsDNA, one strand shown
# T4 sequence: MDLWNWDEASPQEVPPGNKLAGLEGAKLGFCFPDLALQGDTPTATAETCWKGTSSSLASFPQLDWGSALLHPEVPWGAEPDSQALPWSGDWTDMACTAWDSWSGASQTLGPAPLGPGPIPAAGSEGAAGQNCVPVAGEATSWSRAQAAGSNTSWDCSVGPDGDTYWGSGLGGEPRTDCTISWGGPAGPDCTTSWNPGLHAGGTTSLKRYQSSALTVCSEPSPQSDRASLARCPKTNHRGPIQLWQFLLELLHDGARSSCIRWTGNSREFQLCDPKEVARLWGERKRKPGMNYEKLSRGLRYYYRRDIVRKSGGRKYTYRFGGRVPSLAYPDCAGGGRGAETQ
# Summary of the method: as §1
# ELF3 = target: T5, ELF3 (Homo sapiens, UniProt P78545 1-371); conditions: protein: recombinant; tags: N-terminal GST; dsDNA, one strand shown
# T5 sequence: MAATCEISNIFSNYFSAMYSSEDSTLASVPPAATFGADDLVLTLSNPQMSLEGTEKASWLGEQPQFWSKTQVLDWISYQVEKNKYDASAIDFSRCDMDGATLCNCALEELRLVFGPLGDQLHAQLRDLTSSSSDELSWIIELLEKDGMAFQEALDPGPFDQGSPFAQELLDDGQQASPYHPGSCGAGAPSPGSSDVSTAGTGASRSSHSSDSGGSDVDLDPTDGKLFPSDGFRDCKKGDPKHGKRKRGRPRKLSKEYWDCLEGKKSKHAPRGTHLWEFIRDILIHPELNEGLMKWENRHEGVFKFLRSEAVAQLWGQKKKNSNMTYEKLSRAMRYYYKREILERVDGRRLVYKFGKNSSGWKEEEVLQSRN
# Summary of the method: as §1
# CRX = CRX (Homo sapiens, UniProt O43186 1-299); conditions: protein: recombinant; tags: N-terminal GST; dsDNA, one strand shown
# CRX, sequence (O43186 whole entry): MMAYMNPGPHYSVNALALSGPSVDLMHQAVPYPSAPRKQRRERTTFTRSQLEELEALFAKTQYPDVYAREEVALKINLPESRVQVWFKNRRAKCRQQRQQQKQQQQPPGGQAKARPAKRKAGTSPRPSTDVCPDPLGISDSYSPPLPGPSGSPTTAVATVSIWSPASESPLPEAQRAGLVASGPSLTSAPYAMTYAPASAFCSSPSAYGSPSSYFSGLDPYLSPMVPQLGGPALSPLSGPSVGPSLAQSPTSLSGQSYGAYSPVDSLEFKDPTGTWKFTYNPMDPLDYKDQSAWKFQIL
# Summary of the method: as §1
# ETV1 = ETV1 (Homo sapiens, UniProt P50549 1-477); conditions: protein: recombinant; tags: N-terminal GST; dsDNA, one strand shown
# ETV1, sequence (P50549 whole entry): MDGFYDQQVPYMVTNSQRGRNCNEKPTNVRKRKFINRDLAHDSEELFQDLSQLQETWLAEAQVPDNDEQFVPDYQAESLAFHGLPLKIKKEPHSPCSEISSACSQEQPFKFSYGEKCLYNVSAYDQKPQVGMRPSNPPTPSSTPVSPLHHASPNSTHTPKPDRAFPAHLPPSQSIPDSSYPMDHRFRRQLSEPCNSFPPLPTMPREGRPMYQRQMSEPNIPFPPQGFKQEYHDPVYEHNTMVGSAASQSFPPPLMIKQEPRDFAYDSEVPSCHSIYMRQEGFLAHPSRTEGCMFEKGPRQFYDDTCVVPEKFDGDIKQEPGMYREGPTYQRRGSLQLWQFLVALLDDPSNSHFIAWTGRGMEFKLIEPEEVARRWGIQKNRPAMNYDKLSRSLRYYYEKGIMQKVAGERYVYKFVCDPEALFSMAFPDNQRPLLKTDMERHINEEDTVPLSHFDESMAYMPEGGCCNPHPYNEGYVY
# Summary of the method: as §1
# ERF = target: T6, ERF (Homo sapiens, UniProt P50548 1-548); conditions: protein: recombinant; tags: N-terminal GST; dsDNA, one strand shown
# T6 sequence: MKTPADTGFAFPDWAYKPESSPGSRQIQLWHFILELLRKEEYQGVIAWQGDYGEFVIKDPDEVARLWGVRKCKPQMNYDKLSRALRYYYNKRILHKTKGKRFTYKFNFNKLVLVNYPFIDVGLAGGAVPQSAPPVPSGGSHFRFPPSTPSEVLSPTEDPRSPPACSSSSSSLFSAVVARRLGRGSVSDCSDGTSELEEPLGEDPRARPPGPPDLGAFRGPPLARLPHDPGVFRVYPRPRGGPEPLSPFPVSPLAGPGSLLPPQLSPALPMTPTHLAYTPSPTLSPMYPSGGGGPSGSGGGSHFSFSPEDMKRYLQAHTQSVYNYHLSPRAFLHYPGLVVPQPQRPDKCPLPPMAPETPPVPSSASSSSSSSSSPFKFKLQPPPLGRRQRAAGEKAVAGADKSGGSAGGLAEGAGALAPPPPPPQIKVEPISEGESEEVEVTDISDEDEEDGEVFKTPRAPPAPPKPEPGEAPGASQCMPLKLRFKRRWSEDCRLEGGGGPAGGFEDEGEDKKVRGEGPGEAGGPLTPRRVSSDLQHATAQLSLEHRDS
# Summary of the method: as §1
# ETV3L = target: T7, ETV3L (Homo sapiens, UniProt Q6ZN32 1-361); conditions: protein: recombinant; tags: N-terminal GST; dsDNA, one strand shown
# T7 sequence: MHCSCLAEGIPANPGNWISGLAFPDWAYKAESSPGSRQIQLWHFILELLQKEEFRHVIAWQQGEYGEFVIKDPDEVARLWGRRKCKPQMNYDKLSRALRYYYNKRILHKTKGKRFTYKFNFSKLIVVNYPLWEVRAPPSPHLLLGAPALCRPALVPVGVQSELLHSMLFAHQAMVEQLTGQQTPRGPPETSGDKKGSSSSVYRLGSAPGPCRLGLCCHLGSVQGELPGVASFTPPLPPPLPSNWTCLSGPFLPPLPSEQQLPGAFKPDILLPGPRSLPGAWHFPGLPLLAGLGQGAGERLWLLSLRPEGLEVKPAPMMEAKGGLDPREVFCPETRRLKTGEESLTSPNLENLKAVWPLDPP
# Summary of the method: as §1
# ETS2 = target: T8, ETS2 (Homo sapiens, UniProt P15036 1-469); conditions: protein: recombinant; tags: N-terminal GST; dsDNA, one strand shown
# T8 sequence: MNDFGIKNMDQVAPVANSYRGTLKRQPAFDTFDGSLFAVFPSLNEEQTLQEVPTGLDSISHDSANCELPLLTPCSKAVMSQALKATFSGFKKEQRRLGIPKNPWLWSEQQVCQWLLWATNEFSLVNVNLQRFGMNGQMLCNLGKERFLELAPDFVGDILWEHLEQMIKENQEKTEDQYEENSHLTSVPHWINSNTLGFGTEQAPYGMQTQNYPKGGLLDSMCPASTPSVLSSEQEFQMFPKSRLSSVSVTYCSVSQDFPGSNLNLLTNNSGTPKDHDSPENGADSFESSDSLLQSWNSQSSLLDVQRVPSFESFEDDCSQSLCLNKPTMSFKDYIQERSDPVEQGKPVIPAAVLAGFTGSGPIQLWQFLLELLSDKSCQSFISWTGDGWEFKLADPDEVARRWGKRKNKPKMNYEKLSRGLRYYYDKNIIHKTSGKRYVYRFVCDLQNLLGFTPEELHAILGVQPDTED
# Summary of the method: as §1
# SPDEF = target: T9, SPDEF (Homo sapiens, UniProt O95238 1-335); conditions: protein: recombinant; tags: N-terminal GST; dsDNA, one strand shown
# T9 sequence: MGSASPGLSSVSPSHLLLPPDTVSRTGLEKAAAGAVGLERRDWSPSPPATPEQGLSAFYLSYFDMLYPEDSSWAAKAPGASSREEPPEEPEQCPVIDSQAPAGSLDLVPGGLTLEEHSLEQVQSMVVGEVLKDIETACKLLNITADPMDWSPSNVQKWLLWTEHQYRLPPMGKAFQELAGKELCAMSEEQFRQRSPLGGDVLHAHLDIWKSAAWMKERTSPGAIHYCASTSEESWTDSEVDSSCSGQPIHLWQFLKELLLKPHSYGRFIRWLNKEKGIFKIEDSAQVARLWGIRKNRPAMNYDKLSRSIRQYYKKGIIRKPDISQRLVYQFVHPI
# Summary of the method: as §1
# ETV7 = target: T10, ETV7 (Homo sapiens, UniProt Q9Y603 1-341); conditions: protein: recombinant; tags: N-terminal GST; dsDNA, one strand shown
# T10 sequence: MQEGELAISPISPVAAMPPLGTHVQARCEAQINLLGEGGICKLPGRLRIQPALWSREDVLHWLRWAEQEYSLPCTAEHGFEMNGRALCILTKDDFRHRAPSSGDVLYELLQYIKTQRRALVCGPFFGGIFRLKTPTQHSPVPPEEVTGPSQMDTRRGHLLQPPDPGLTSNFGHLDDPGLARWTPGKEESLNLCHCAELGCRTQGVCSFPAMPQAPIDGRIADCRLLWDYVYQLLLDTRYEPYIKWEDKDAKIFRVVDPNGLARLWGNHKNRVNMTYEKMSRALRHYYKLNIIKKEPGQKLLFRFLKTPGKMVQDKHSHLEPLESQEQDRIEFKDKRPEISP
# Summary of the method: as §1
# ELF5 = target: T11, ELF5 (Homo sapiens, UniProt Q9UKW6-2 1-255); conditions: protein: recombinant; tags: N-terminal GST; dsDNA, one strand shown
# T11 sequence: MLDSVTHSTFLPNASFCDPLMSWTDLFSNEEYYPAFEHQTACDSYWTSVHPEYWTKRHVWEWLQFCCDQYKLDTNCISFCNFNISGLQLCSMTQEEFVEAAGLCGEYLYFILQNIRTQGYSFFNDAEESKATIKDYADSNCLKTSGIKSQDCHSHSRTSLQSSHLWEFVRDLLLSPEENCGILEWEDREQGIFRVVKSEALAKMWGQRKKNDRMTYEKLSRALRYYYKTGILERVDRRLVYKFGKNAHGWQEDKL
# Summary of the method: as §1
# ETV3 = target: T12, ETV3 (Homo sapiens, UniProt P41162-2 1-143); conditions: protein: recombinant; tags: N-terminal GST; dsDNA, one strand shown
# T12 sequence: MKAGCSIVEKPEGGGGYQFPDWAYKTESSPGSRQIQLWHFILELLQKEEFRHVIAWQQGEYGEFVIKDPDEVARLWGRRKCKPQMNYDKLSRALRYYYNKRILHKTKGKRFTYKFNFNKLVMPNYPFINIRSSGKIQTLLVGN
# Summary of the method: as §1
# ETV6 = ETV6 (Homo sapiens, UniProt P41212 1-452); conditions: protein: recombinant; tags: N-terminal GST; dsDNA, one strand shown
# ETV6, sequence (P41212 whole entry): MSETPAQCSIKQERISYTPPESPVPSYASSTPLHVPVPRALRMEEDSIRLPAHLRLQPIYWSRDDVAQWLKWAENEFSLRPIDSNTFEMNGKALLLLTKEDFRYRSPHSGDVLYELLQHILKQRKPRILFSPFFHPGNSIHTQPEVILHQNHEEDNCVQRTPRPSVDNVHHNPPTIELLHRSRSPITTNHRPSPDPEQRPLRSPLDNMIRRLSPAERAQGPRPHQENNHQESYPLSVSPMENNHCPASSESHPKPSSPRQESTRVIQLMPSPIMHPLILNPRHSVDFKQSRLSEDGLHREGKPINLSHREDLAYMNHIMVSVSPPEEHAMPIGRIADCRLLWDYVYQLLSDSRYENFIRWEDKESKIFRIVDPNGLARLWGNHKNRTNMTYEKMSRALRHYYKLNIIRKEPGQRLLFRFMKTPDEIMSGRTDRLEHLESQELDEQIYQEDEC
# Summary of the method: as §1
sequence,measurement,setting,value
CGAAAC,binding signal,FEV,"1.2 fold enrichment (6-mer frequency, TF over GST control)"
same,binding signal,ETV5,"1.25 fold enrichment (6-mer frequency, TF over GST control)"
same,binding signal,HSF1,"1.58 fold enrichment (6-mer frequency, TF over GST control)"
same,binding signal,SPIC,"1.27 fold enrichment (6-mer frequency, TF over GST control)"
same,binding signal,ELF4,"1.2 fold enrichment (6-mer frequency, TF over GST control)"
same,binding signal,ELK4,"1.15 fold enrichment (6-mer frequency, TF over GST control)"
same,binding signal,ETV2,"1.22 fold enrichment (6-mer frequency, TF over GST control)"
same,binding signal,ELF3,"1.15 fold enrichment (6-mer frequency, TF over GST control)"
same,binding signal,CRX,"1.02 fold enrichment (6-mer frequency, TF over GST control)"
same,binding signal,ETV1,"1.21 fold enrichment (6-mer frequency, TF over GST control)"
same,binding signal,ERF,"1.24 fold enrichment (6-mer frequency, TF over GST control)"
same,binding signal,ETV3L,"1.22 fold enrichment (6-mer frequency, TF over GST control)"
same,binding signal,ETS2,"1.16 fold enrichment (6-mer frequency, TF over GST control)"
same,binding signal,SPDEF,"1.22 fold enrichment (6-mer frequency, TF over GST control)"
same,binding signal,ETV7,"1.22 fold enrichment (6-mer frequency, TF over GST control)"
same,binding signal,ELF5,"1.12 fold enrichment (6-mer frequency, TF over GST control)"
same,binding signal,ETV3,"1.08 fold enrichment (6-mer frequency, TF over GST control)"
same,binding signal,ETV6,"1.16 fold enrichment (6-mer frequency, TF over GST control)"
